# From PubChem BioAssay (Tox21)
# Values without a mark were called inactive. Inconclusive results are not listed. A call without a number means that no potency is given here. Calls of active or inactive are those of the source. Unless noted, calls follow the shape of the dose curve; as a rule, active = well fitted curve in the direction sought with a large enough effect in the repeat runs; inconclusive = weak or mixed curves; inactive = no such curve, though single readings can be large; an effect the other way counts as inactive or inconclusive.
# Experiments:
# [1] = qHTS assay to identify small molecule antagonists of the estrogen related receptor (ERR) signaling pathway from Tox21 library - cell viability counter screen (AID 1224834); also: nearly all actives have a fitted effect of over 30% in size
# Outline: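 ERR reporter cells were plated 6 h before compound addition, then exposed to test compounds in DMSO for 17.5 h at 37 C. Viability was read as CellTiter-Fluor fluorescence after a 30-minute incubation at 37 C.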
# [2] = qHTS assay to identify small molecule agonists of the constitutive androstane receptor (CAR) signaling pathway - cell viability counter screen (AID 1224836); also: series mostly up to about 92 µM; nearly all actives have a fitted effect of over 45% in size
# Outline: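 HepG2-CYP2B6-hCAR, 2500 cells/well, 4 h pre-incubation; cpd 15 conc + PK11195 0.75 uM final; 23 h, 37 C/5% CO2; CellTiter-Fluor, fluorescence.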
# [3] = qHTS assay to identify small molecule antagonists of the constitutive androstane receptor (CAR) signaling pathway - cell viability counter screen (AID 1224837); also: series mostly up to about 92 µM; nearly all actives have a fitted effect of over 45% in size
# Outline: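 HepG2 cells stably expressing hCAR and a CYP2B6-2.2kb reporter were plated and pre-incubated 4 hr at 37 C/5% CO2, then given compounds at 15 concentrations plus 50 nM CITCO (final). After 23 hr, viability was read by CellTiter-Fluor fluorescence.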
# [4] = target: Nuclear receptor subfamily 1 group I member 3 (Homo sapiens) (UniProt Q14994); test: qHTS assay to identify small molecule antagonists of the constitutive androstane receptor (CAR) signaling pathway (AID 1224838); also: nearly all actives have a fitted effect of over 40% in size
# Sequence of Nuclear receptor subfamily 1 group I member 3 (Homo sapiens) (Q14994 whole entry, looked up): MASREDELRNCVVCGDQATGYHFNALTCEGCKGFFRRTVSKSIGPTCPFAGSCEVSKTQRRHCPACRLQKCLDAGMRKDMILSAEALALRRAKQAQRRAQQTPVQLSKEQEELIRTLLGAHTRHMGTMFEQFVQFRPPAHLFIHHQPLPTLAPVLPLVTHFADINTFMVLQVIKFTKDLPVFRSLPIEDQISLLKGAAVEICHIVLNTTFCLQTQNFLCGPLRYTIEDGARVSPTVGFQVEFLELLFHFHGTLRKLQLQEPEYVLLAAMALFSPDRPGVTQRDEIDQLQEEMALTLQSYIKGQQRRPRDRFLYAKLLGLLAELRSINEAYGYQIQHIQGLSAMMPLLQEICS
# Outline: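 HepG2 cells stably co-transfected with hCAR and a CYP2B6-2.2kb luciferase reporter were seeded 4 h before compound addition at 15 concentrations. Cells were stimulated with 50 nM CITCO (final) for 24 h at 37 C; luciferase luminescence was then read.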
# [5] = target: Nuclear receptor subfamily 1 group I member 3 (Homo sapiens) (UniProt Q14994); test: qHTS assay to identify small molecule agonists of the constitutive androstane receptor (CAR) signaling pathway (AID 1224839);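 also: HepG2 cells stably carrying human CAR and a CYP2B6 luciferase reporter; series mostly up to about 92 µM; nearly all actives have a fitted effect of over 15% in size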
# Outline: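 HepG2-CYP2B6-hCAR cells, 2500/well, 4 h pre-incubation; compounds 15 conc.; PK11195 0.75 uM final; 24 h, 37 C/5% CO2; ONE-Glo luciferase read.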
# [6] = qHTS assay to identify small molecule antagonists of the estrogen related receptor signaling pathway with the pleiotropic PPARgamma coactivator (PGC) from Tox21 10K library - cell viability counter screen (AID 1224840; active = well fitted cell-killing curve with a large enough effect in the repeat runs, not every such curve was filed as active; also: nearly all actives have a fitted effect of over 40% in size)
# Outline: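 PGC/ERR cells were seeded at 2,000 cells/well and left 6 hours at 37 C/5% CO2 before pin-tool addition of compounds in DMSO. After 17.5 hours at 37 C, CellTiter-Fluor was added and fluorescence read 30 minutes later.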
# [7] = qHTS assay to identify small molecule antagonists of the estrogen related receptor signaling pathway with the pleiotropic PPARgamma coactivator (PGC) from Tox21 10K library (AID 1224841; call rule not given here; also: series mostly up to about 92 µM; actives are mostly falling curves and most rising ones were filed inactive; nearly all actives have a fitted effect of over 50% in size)
# Outline: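 PGC/ERR reporter cells were seeded at 2,000 cells/well and held 6 hours at 37 C/5% CO2 before pin-tool addition of compounds in DMSO. After 18 hours at 37 C, One-Glo was added and luminescence read after 30 minutes at room temperature.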
# [8] = qHTS assay to identify small molecule agonists of the estrogen related receptor signaling pathway with the pleiotropic PPARgamma coactivator (PGC) from Tox21 10K library (AID 1224842); also: nearly all actives have a fitted effect of over 15% in size
# Outline: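 PGC/ERR reporter cell line, 2,000 cells per well, incubated 6 h at 37 C before 23 nL compound in DMSO was added. After 18 h at 37 C, One-Glo luminescence read following 30 min at room temperature.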
# [9] = qHTS assay to identify small molecule agonists of the hypoxia (HIF-1) signaling pathway - cell viability counter screen (AID 1224844; calls by dose curve; also: nearly all actives have a fitted effect of over 50% in size)
# Outline: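 HRE-bla ME-180 cells in medium with 0.5% dialyzed FBS were preincubated 5 hrs at 37C, exposed to compounds for 17 hrs, then viability was read as CellTiter-Glo luminescence after 30 min at room temperature, in the reporter wells.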
# [10] = qHTS assay to identify small molecule agonists of H2AX (AID 1224845; active = well fitted activation curve with a large enough effect in the signal ratio in the repeat runs, not every such curve was filed as active; the % refers to the signal ratio)
# Outline: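 Wild-type CHO-K1 cells, plated overnight, exposed 3hr at 37C to 15 concentrations (0.76% DMSO final). Lysed, then HTRF anti-pH2AX (S139) cryptate and anti-H2AX-d2 antibodies, 24 hr room temperature; 665/620 nm emission read.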
# [11] = qHTS assay to identify small molecule agonists of the hypoxia (HIF-1) signaling pathway (AID 1224846; active = well fitted activation curve with a large enough effect in the signal ratio in the repeat runs, not every such curve was filed as active; the % refers to the signal ratio)
# Outline: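 HRE-bla ME-180 cells (beta-lactamase reporter under hypoxia response element) were plated at 2,000 cells/well in medium with 0.5% dialyzed FBS, rested 5 hrs, then given compounds in DMSO for 17 hrs at 37C, 5% CO2. Reporter induction was read with CCF4-AM FRET substrate.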
# [12] = qHTS assay to identify small molecule agonists of H2AX - cell viability counter screen (AID 1224847; calls by dose curve; also: top concentration of the series differs between compounds; nearly all actives have a fitted effect of over 30% in size)
# Outline: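 Cells plated first: CHO-K1, 1000 per well in 10% FBS medium, incubated overnight at 37C. Then 15-point compound titration added (final DMSO 0.76%) for 3 hr. Finally CellTiter-Glo added and luminescence read.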
# [13] = qHTS assay to identify small molecule antagonists of the estrogen related receptor (ERR) signaling pathway from Tox21 library (AID 1224848); also: nearly all actives have a fitted effect of over 50% in size
# Outline: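 Luminescent reporter read-out (ONE-Glo) from NTP's ERR cell line after 18 h treatment at 37 C with DMSO-dissolved Tox21 compounds; cells pre-plated 6 h beforehand at 2,000 per well.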
# [14] = qHTS assay to identify small molecule agonists of the estrogen related receptor (ERR) signaling pathway from Tox21 library (AID 1224849; calls by dose curve; also: nearly all actives have a fitted effect of over 15% in size)
# Outline: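 ERR reporter cell line (NTP) seeded, rested 6 h at 37 C/5% CO2, then pinned with Tox21 compounds in DMSO. After 18 h at 37 C, ONE-Glo luciferase luminescence was read following 30 min at room temperature.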
# [15] = qHTS RealTime-Glo MT Cell Viability Assay in HepG2 cells - 24 hour (AID 1224867); also: nearly all actives have a fitted effect of over 50% in size
# Outline: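 HepG2 cells (600/well) were dispensed with RealTime-Glo reagents, incubated 5 h at 37 °C, then treated with compounds in DMSO for up to 40 h. Nonlytic NanoLuc luminescence reflecting viable cells was read at each stated time point.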
# [16] = A CellTox Green Cytotoxicity Assay to monitor cytotoxicity in HEK293 cells - 0 hour (AID 1224869); also: nearly all actives have a fitted effect of over 50% in size
# Outline: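 HEK293 cells premixed with CellTox Green dye were seeded at 600 cells/well and left 5 h at 37 C/5% CO2 before pin transfer of 23 nL compound in DMSO. Fluorescence from dye bound to dead-cell DNA was read during 40 h treatment.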
# [17] = qHTS RealTime-Glo MT Cell Viability Assay in HepG2 cells - 40 hour (AID 1224870); also: nearly all actives have a fitted effect of over 50% in size
# Outline: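 HepG2 cells (600/well) mixed with RealTime-Glo MT reagent, settled 5 h at 37 C/5% CO2 before compound addition. Nonlytic NanoLuc luminescence from viable-cell prosubstrate reduction read repeatedly during 40 h treatment at 37 C.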
# [18] = target: Thyrotropin receptor (Homo sapiens) (UniProt P16473); test: qHTS assay to identify small molecule agonists of the thyroid stimulating hormone receptor (TSHR) signaling pathway (AID 1224843; calls by dose curve; also: nearly all actives have a fitted effect of over 45% in size; also: potency is read from the fitted curve at half-maximal effect)
# Sequence of Thyrotropin receptor (Homo sapiens) (P16473 whole entry, looked up): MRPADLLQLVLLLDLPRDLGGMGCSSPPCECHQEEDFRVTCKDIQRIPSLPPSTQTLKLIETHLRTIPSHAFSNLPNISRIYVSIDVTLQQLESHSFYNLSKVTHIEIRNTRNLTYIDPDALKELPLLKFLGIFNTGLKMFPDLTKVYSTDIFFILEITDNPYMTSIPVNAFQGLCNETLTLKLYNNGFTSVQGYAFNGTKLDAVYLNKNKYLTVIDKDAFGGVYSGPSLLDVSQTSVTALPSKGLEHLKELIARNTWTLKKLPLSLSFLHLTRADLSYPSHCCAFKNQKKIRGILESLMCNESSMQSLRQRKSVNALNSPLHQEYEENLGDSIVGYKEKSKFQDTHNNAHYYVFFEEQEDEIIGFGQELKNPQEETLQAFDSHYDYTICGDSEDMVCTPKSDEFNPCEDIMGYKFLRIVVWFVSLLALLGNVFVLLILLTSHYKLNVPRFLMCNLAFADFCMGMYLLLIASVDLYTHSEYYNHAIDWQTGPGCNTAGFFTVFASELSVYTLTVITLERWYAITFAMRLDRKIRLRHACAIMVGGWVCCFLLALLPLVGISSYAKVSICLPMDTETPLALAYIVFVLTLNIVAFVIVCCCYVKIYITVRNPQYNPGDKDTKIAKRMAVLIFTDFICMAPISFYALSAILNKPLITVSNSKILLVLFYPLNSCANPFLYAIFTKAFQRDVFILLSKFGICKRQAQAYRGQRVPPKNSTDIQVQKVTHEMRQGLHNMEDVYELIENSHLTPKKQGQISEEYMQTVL
# Outline: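 Steps: seed 800 TSHR-HEK293 cells per well; add test compound and hold 30 min at ambient temperature; dispense cAMP-d2 then anti-cAMP cryptate; incubate 1 h at ambient; measure fluorescence intensity.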
# [19] = qHTS RealTime-Glo MT Cell Viability Assay in HEK293 cells - 32 hour (AID 1224868)
# Outline: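 HEK293 cells seeded with NanoLuc/prosubstrate reagent, rested 5 h at 37 C, then dosed and kept at 37 C up to 40 h. Nonlytic real-time luminescence from viable cells read at 0, 8, 16, 24, 32 and 40 h.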
# [20] = target: Luciferin 4-monooxygenase (Photinus pyralis) (UniProt P08659); test: qHTS assay to identify small molecule inhibitors of firefly luciferase (AID 1224835); also: series mostly up to about 120 µM; nearly all actives have a fitted effect of over 25% in size
# Sequence of Luciferin 4-monooxygenase (Photinus pyralis) (P08659 whole entry, looked up): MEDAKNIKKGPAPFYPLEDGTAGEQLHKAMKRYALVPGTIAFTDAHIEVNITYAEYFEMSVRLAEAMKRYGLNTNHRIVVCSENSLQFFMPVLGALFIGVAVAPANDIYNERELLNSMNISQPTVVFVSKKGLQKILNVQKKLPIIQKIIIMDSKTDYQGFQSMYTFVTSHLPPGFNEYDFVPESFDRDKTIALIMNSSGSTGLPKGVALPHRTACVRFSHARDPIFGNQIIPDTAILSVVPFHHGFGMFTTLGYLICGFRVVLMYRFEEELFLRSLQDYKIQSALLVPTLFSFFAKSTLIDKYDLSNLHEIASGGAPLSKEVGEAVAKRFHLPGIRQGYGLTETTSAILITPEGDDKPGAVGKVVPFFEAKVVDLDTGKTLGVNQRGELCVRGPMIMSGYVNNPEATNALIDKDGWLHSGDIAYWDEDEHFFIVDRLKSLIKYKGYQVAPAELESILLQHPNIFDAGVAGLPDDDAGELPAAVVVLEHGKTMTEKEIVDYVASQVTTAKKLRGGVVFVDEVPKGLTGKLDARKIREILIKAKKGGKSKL
# Outline: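 Biochemical qHTS: compounds run as interplate titrations against purified firefly enzyme, with D-luciferin and ATP each at its KM concentration. Light output recorded by CCD imaging.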
smiles,measurement,setting,value
c1ccc(CCc2ccccc2)cc1,Potency,[1],inactive
same,outcome,[2],inactive
same,outcome,[3],inactive
same,Potency,[4],inactive
same,Potency,[5],inactive
same,outcome,[6],inactive
same,Potency,[7],inactive
same,Potency,[8],inactive
same,Potency,[9],inactive
same,Potency,[10],inactive
same,outcome,[11],inactive
same,outcome,[12],inactive
same,Potency,[13],inactive
same,outcome,[14],inactive
same,outcome,[15],inactive
same,outcome,[16],inactive
same,Potency,[17],inactive
CO[Si](C)(OC)c1ccccc1,Potency,[1],inactive
same,outcome,[2],inactive
same,outcome,[3],inactive
same,Potency,[4],inactive
same,Potency,[5],inactive
same,outcome,[6],inactive
same,Potency,[7],inactive
same,Potency,[8],inactive
same,Potency,[18],inactive
same,Potency,[9],inactive
same,Potency,[10],inactive
same,outcome,[11],inactive
same,Potency,[13],inactive
same,outcome,[14],inactive
same,outcome,[15],inactive
same,Potency,[19],inactive
same,outcome,[16],inactive
same,Potency,[17],inactive
CNCC(O)c1ccc(O)c(O)c1 (stereo unspecified),Potency,[1],inactive
same,outcome,[2],inactive
same,outcome,[3],inactive
same,Potency,[4],inactive
same,Potency,[5],inactive
same,outcome,[6],inactive
same,Potency,[7],inactive
same,Potency,[18],2980 nM (active)
same,Potency,[9],inactive
same,outcome,[12],inactive
same,Potency,[13],inactive
same,outcome,[15],inactive
same,Potency,[19],inactive
same,outcome,[16],inactive
same,Potency,[17],inactive
CCCCCC(=O)OCCc1ccccc1,Potency,[1],inactive
same,outcome,[2],inactive
same,outcome,[3],inactive
same,Potency,[4],inactive
same,Potency,[5],inactive
same,outcome,[6],inactive
same,Potency,[7],inactive
same,Potency,[8],inactive
same,Potency,[18],inactive
same,Potency,[9],inactive
same,Potency,[10],inactive
same,outcome,[11],inactive
same,Potency,[13],inactive
same,outcome,[14],inactive
same,Potency,[19],inactive
same,outcome,[16],inactive
same,Potency,[17],inactive
CCN[C@@H]1C[C@H](N)[C@@H](OC2OC(CN)=CCC2N)[C@H](O)[C@H]1O[C@H]1OC[C@](C)(O)[C@H](NC)[C@H]1O (stereo partly specified),"viability change, negative = cytotoxic",[1],5.78% [at 0.349 µM]
same,"activity change, negative = inhibition",[20],-1.17% [at 0.435 µM]
same,"viability change, negative = cytotoxic",[2],2.22% [at 0.349 µM]
same,"activity change, negative = cytotoxicity",[3],0.22% [at 0.349 µM]
same,"viability change, negative = cytotoxic",[6],-0.298% [at 0.349 µM]
same,"activity change, negative = cytotoxicity",[9],3.33% [at 0.29 µM]
same,activation (H2AX phosphorylation),[10],-3.19% [at 0.582 µM]
same,"activity change, negative = cytotoxicity",[12],4.57% [at 0.582 µM]
same,"activity change, negative = cytotoxicity",[15],1.48% [at 0.29 µM]
same,"activity change, negative = cytotoxic",[19],4.65% [at 0.29 µM]
same,cytotoxicity,[16],3.58% [at 0.29 µM]
same,"activity change, negative = cytotoxic",[17],1.76% [at 0.29 µM]
CCCCc1ccc2c(n1)[C@@H](c1ccc(OC)cc1C[C@H](C)C(=O)O)[C@H](C(=O)O)[C@H]2c1ccc2c(c1)OCO2,Potency,[1],inactive
same,outcome,[2],inactive
same,outcome,[3],inactive
same,Potency,[4],inactive
same,Potency,[5],inactive
same,outcome,[6],inactive
same,Potency,[18],inactive
same,Potency,[9],inactive
same,Potency,[10],inactive
same,outcome,[11],inactive
same,outcome,[12],inactive
same,outcome,[15],inactive
same,Potency,[19],inactive
same,outcome,[16],inactive
same,Potency,[17],inactive
O=C1NC(=O)C2CC=CCC12 (stereo unspecified),Potency,[1],inactive
same,outcome,[2],inactive
same,outcome,[3],inactive
same,Potency,[4],inactive
same,Potency,[5],inactive
same,outcome,[6],inactive
same,Potency,[18],inactive
same,Potency,[9],inactive
same,Potency,[10],inactive
same,outcome,[11],inactive
same,outcome,[12],inactive
same,Potency,[13],inactive
same,outcome,[14],inactive
same,outcome,[15],inactive
same,Potency,[19],inactive
same,outcome,[16],inactive
same,Potency,[17],inactive
